High-throughput results (PubChem BioAssay)
Casp6 inh = human caspase-6 inhibitors, primary screen, biochemical, VEID-R110 fluorescence, single point, set 2. AID 686996, 2013. purified caspase-6, Z-VEID-R110 cleavage fluorescence. inhibition, % at 12.5 µM. P55212. 0.53% of 350,000 active;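 active = mean inhibition across replicates at least about 35%, with every replicate also reaching that limit, limit read from the data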;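 also: 0% = median of neutral control wells and 100% = no fluorescence left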
Target sequence (P55212 24-179 limits assumed): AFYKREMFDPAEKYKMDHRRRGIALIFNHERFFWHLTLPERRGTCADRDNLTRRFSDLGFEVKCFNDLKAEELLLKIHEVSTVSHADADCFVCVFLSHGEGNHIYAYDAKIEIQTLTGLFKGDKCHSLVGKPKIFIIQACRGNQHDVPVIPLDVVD
Target sequence (P55212 194-293 limits assumed): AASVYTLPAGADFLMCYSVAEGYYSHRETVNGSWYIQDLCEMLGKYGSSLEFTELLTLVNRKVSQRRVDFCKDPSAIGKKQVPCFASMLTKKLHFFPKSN
SIRT5 inh = SIRT5 desuccinylase inhibitors, primary screen, biochemical, fluorescence imaging, single point, set 5 | NAD-dependent protein deacylase sirtuin-5, mitochondrial (Homo sapiens), Q9NXA8 | Purified SirT5, succinyl-peptide AMC, trypsin-coupled fluorescence | inhibition, % at 15 µM | 1.1% of 330,000 active; in the data active = inhibition above about 15%
Target sequence (Q9NXA8 whole entry, looked up): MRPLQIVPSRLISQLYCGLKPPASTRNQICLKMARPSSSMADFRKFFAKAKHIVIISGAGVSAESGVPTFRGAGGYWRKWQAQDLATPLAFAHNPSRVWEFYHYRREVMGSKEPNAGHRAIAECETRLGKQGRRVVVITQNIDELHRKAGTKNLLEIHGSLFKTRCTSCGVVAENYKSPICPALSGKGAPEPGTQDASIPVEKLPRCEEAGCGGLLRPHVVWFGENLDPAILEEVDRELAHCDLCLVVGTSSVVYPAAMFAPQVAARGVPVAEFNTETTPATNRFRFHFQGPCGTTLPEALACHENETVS
INS-1E GSIS act = GLuc luminescence reporter in INS-1E cells, primary screen for activators of glucose-dependent secretion of insulin; 0.61% of 370,000 active; INS-1E GLuc reporter insulin secretion, 2-3 h; activation, % at 16.6 µM;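 active = lowest replicate activation of at least 40%, so every replicate reaches that level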;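 also: 0% = median of neutral control wells and 100% = median of IBMX positive control wells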
FGF22 binding = binders of human FGF22 protein, primary screen, FGF22 synaptogenesis inhibitor project, biophysical, thermal shift, single point | Fibroblast growth factor 22 (Homo sapiens), Q9HCT0 | 1.5% of 340,000 active | activity (Tm shift, normalised), % at 9.99 µM | recombinant FGF22 thermal shift, SYPRO orange fluorescence; percent of sucrose octasulfate shift, DMSO zero;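 active = mean Tm shift, scaled 0 neutral to 100 positive control, at about 1.3% or above, every replicate too, limit read from the data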
ERAP1 inh = human ERAP1 aminopeptidase inhibitors, primary screen, biochemical, single point, plate reader | Endoplasmic reticulum aminopeptidase 1 (Homo sapiens), Q9NZ08 | recombinant ERAP1, Leu-AMC fluorescence, 60 min | inhibition, % at 10.7 µM | 0.15% of 340,000 active | AID 652197, 2013;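 active = mean replicate inhibition of at least 30%, or all replicates individually reaching that 30% level; inactive = mean below 30% and not every replicate reaching it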;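 also: 0% = neutral control wells and 100% = L-leucinethiol positive control wells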
Numbers without * were called inactive; . = not tested or not shown. Most compounds without a hit are left out; they make up all but 3.3% or so of the library.

SMILES	Casp6 inh	SIRT5 inh	INS-1E GSIS act	FGF22 binding	ERAP1 inh
CC(C)NC(=O)N(C)C[C@H]1Oc2c(NC(=O)C3CCCCC3)cccc2C(=O)N([C@@H](C)CO)C[C@@H]1C	-3	5	19	0	-1
Cc1noc(C)c1NC(=O)N[C@@H]1CC[C@@H](CCNC(=O)C2CC2)O[C@@H]1CO	-1	0	17	0	1
CC(C)NC(=O)N1CC2(C1)[C@@H](c1ccccc1)[C@H](CO)N2C(=O)C1CCC1	3	-3	10	.	0
Cn1c(CCC(=O)Nc2ccc(S(C)(=O)=O)cc2)nc2cc(S(=O)(=O)N3CCOCC3)ccc21	-1	5	-1	0	3
CCN(Cc1ccc(OC)c(F)c1)C(=O)C1CCCO1 (configuration not stated)	4	2	-2	0	50*
CCC1=NN(C(=O)c2ccccc2O)C(O)(c2ccccc2)C1 (configuration not stated)	72*	0	.	0	-3
COc1ccc(C)cc1NC(=O)CNC(c1ccccc1)c1ccccc1	0	-3	-10	0	2
O=C(O)COn1c(-c2ccccc2)nc2ccc([N+](=O)[O-])cc21	43*	12	-5	0	-14
O=[N+]([O-])c1ccc2cccnc2c1	0	-2	0	0	5
C[C@@H]1CCCCO[C@H](CN(C)Cc2ccc3c(c2)OCO3)[C@H](C)CN([C@H](C)CO)C(=O)c2cc(NC(=O)c3ccccc3)ccc2O1	1	-1	-31	0	0
O=C(Nc1cccc(C(F)(F)F)c1)c1csc([C@@H]2O[C@H](CO)[C@@H](O)[C@H]2O)n1	-1	.	80*	0	1
C[C@@H]1CN([C@H](C)CO)C(=O)c2cc(C#Cc3cccnc3)cnc2O[C@@H]1CN(C)S(=O)(=O)c1ccccc1F	1	-3	17	0	-1
O=C(C[C@@H]1C[C@@H]2c3cc(NC(=O)C4CCC4)ccc3O[C@@H]2[C@H](CO)O1)NCCN1CCCCC1	-3	2	13	0	-1
COC(=O)C1=C(C)N(Cc2cccc(C(F)(F)F)c2)C(=NCc2ccc(C(F)(F)F)cc2)NC1c1ccc(C(F)(F)F)cc1 (configuration not stated)	-6	-1	815*	0	1
CCOC(=O)Nc1cc(OC)cc2ccc(C)nc12	-2	.	.	0	0
C/C(=N\N1CCN(C)CC1)c1ccc(OC(F)F)cc1	0	-6	5	43*	-3
CCn1c(SCC(=O)Nc2ccc3c(c2)oc2ccccc23)nnc1-c1ccc(N)cc1	.	.	73*	.	.
Cc1nn(-c2ccccc2)c(C)c1/C=N/n1c(-c2ccc(Cl)cc2)n[nH]c1=S	2	17*	6	0	12
Cc1cc(OCC(=O)OCC(=O)Nc2cc(S(=O)(=O)N3CCOCC3)ccc2Cl)ccc1Cl	0	-8	8	0	0
COc1cccc(/C=C/C(=O)OCC(=O)Nc2ccc(N3CCOCC3)cc2)c1OC	-4	-1	14	44*	-1
CNC[C@H]1OCCCC[C@@H](C)Oc2ccc(NC(=O)Nc3c(C)noc3C)cc2C(=O)N([C@H](C)CO)C[C@H]1C	0	-4	2	0	7
COc1ccc(-c2c[n+](CC(=O)OC3CC(C)CCC3C(C)C)c3n2CCC3)cc1 (configuration not stated)	15	9	-41	43*	-1
COCC#Cc1ccc([C@@H]2[C@H](CO)N3C(=O)CN(C(=O)c4cccnc4)C[C@@H]23)cc1	3	12	0	.	2
O=C(N1CCOCC1)[C@@]1(Cc2ccccc2)N=C(c2ccc(OCCCO)cc2)O[C@H]1c1ccccc1	1	-22	.	0	-2
CCN(CC)c1ccc(/C=C2\C(=O)N(c3nnc(C)c(=O)[nH]3)N=C2C)cc1	36*	3	-50	-1	.
SMILES	Casp6 inh	SIRT5 inh	INS-1E GSIS act	FGF22 binding	ERAP1 inh
Nc1nc(Sc2ccc([N+](=O)[O-])c3nonc23)c2[nH]cnc2n1	72*	.	.	0	16
O=C(C[C@H]1CC[C@H]2[C@@H](COC[C@H](O)CN2Cc2ccncc2)O1)NCc1ccncc1	-2	-5	32	0	0
CCN1CCN(C(=O)CSc2nc(N)cc(N)n2)CC1	.	0	3	44*	-1
CC(=O)N1[C@H](CO)[C@H](c2ccccc2)C12CN(S(=O)(=O)c1ccccc1)C2	21	-3	6	.	0
COc1ccc(CCNC(=O)c2cc(CC(C)C)on2)cc1OC	0	15*	-10	0	20
CCOC(=O)C1=C(C)NC(C)=C(C(=O)OCC)C1C(=O)OCC(=O)N1CCCCC1CC (configuration not stated)	2	.	-17	0	12
COc1ccc(C(=O)/C=C/c2cccc(OCc3ccccc3)c2)cc1CSCC(=O)O	44*	4	-27	40	-57
Oc1[nH]c2ccc(Br)cc2c1N=Nc1ccc(C(F)(F)F)cn1	-1	-1	2	44*	0
CN(C)C(=O)C[C@H]1CC[C@@H]2[C@@H](COc3ccc(NC(=O)c4ccc(F)c(F)c4)cc3C(=O)N2C)O1	2	-5	3	0	-1
C[C@H](CCC(=O)OCc1cn(CC(=O)c2ccc(O)cc2)nn1)C1CC[C@H]2[C@@H]3CC[C@@H]4C[C@H](O)CC[C@]4(C)[C@H]3C[C@H](O)[C@]12C (some centres not stated)	.	33*	-17	1	1
NC1=NN=C(c2ccc3c(c2)OCCO3)CS1	1	15*	11	0	0
CC(C)CC(NC(=O)CC12CC3CC(CC(C3)C1)C2)C(=O)NC1=NCCS1 (configuration not stated)	0	-3	1	43*	1
C[C@H](CO)N1C[C@H](C)[C@@H](CN(C)Cc2ccc(C(=O)O)cc2)Oc2ccc(NS(=O)(=O)c3ccc(Cl)cc3)cc2C1=O	2	24*	5	0	0
COc1ccc(CN(C)C(=O)COc2cccc(-n3cnnn3)c2)cc1OC	-1	1	41*	0	3
CCN(CC)C(=O)COc1ccc(/C(C)=N/NC(=O)c2ccccc2O)cc1	38*	2	4	0	1
O=C(Nc1nc(-c2cc3ccccc3o2)cs1)c1ccc(S(=O)(=O)N2CCCC2)cc1	1	-5	-2	43*	2
COc1cccc(C(=O)Nc2ccc3c(c2)OC[C@@H](C)N(C(C)=O)C[C@H](C)[C@@H](OC)CN(C)C3=O)c1	.	.	-9	.	.
CC1CN(C(=S)SCCN2C(=O)CCC2=O)CC(C)O1 (configuration not stated)	-1	0	15	44*	1
CNC[C@@H]1OCCCC[C@@H](C)Oc2ccc(NC(=O)NC3CCCCC3)cc2C(=O)N([C@@H](C)CO)C[C@H]1C	-1	-2	0	.	0
O=C(Cc1ccccn1)N[C@H]1CC[C@@H](CCn2cc(-c3cccnc3)nn2)O[C@H]1CO	-2	4	5	0	-4
CN(C)CCNc1ncnc2c1sc1nc(-c3ccccc3)c3c(c12)CCCC3	-108	-9	193*	0	-9
O=C1NC(CCc2ccccc2)C(=O)N1CCOc1cccc(Br)c1 (configuration not stated)	3	-3	12	43*	-1
